# Unmarked numbers belong to inactive results.
# System: Pectobacterium parmentieri SCC3193
# Assay: DuctApe activity index (growth/respiration on compound as sole nutrient source, blank-subtracted) (activity index (0-3)); higher = stronger utilization of the compound, active = 3 or more
# Details: nutrient role (plate category): carbon
# Experimental: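 Biolog Phenotype Microarray plates PM1, PM2A (carbon), PM3 (nitrogen) and PM4 (phosphorus/sulfur) inoculated with P. parmentieri SCC3193 in M9-C minimal salts medium with Biolog dye A, and read in the OmniLog for 46 h. Each well was tested in triplicate and the experiment was run twice. DuctApe computed a blank-subtracted activity index (AV, 0-3) from the mean curves; growth is positive at AV >= 3 and negative at AV <= 2.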
row,Compound,DuctApe activity index
1,O=C(O)CC(O)(CC(=O)O)C(=O)O [Citric acid],2
2,NCC(=O)N1CCC[C@H]1C(=O)O,0
3,"CC(O)CO (configuration not stated) [1,2-Propanediol]",0
4,OCC(O)C(O)C(O)CO (configuration not stated) [Adonitol],1
5,O=C(CO)[C@@H](O[C@H]1O[C@H](CO)[C@@H](O)[C@H](O)[C@H]1O)[C@H](O)[C@H](O)CO [Turanose],0
6,OC[C@H]1O[C@H](O[C@H]2[C@H](O)[C@@H](O)[C@@H](O[C@H]3[C@H](O)[C@@H](O)[C@@H](O)O[C@@H]3CO)O[C@@H]2CO)[C@H](O)[C@@H](O)[C@@H]1O [Maltotriose],3 (active)
7,O=C1CC[C@@H](C(=O)O)O1 [a-Hydroxyglutaric acid-g-Lactone],1
8,CC(O)(CC(=O)O)C(=O)O (configuration not stated) [Citramalic acid],0
9,CC[C@H](O)C(=O)O [a-Hydroxybutyric acid],0
10,NCCO [2-Aminoethanol],0
11,CCC(C)N (configuration not stated) [sec-Butylamine],0
12,CO[C@H]1O[C@H](CO)[C@@H](O)[C@H](O)[C@H]1O [a-Methyl-D-Glucoside],0
13,OC[C@H]1OC(O[C@H]2[C@H](O)[C@@H](CO)OC(O[C@H]3[C@H](O)[C@@H](CO)OC(O)[C@@H]3O)[C@@H]2O)[C@H](O)[C@@H](O)[C@@H]1O (some centres not stated) [Laminarin],0
14,CO[C@@H]1O[C@H](CO)[C@H](O)[C@H](O)[C@H]1O [b-Methyl-D-Galactoside],2
15,O=C(O)CCC(=O)C(=O)O [a-Ketoglutaric acid],0
16,NCC(=O)N[C@@H](CC(=O)O)C(=O)O,0
17,CCC(=O)C(=O)O [a-Ketobutyric acid],0
18,OCC1OC(O)(CO)C(O)C1O [D-Fructose],3 (active)
19,CO[C@@H]1O[C@H](CO)[C@@H](O)[C@H](O)[C@H]1O [b-Methyl-D-Glucoside],3 (active)
20,CC(=O)CC(=O)O [Acetoacetic acid],0
21,OC[C@H]1O[C@@H]2O[C@H]3[C@H](O)[C@@H](O)[C@@H](O[C@H]4[C@H](O)[C@@H](O)[C@@H](O[C@H]5[C@H](O)[C@@H](O)[C@@H](O[C@H]6[C@H](O)[C@@H](O)[C@@H](O[C@H]7[C@H](O)[C@@H](O)[C@@H](O[C@H]8[C@H](O)[C@@H](O)[C@@H](O[C@H]1[C@H](O)[C@H]2O)O[C@@H]8CO)O[C@@H]7CO)O[C@@H]6CO)O[C@@H]5CO)O[C@@H]4CO)O[C@@H]3CO [b-Cyclodextrin],0
22,O=C(CO)[C@@H](O)[C@H](O)[C@H](O)CO[C@H]1O[C@H](CO)[C@@H](O)[C@H](O)[C@H]1O [Palatinose],0
23,CCC(=O)O [Propionic acid],0

# Same assay, conditions: nutrient role (plate category): nitrogen
row,Compound,DuctApe activity index
1,Nc1[nH]cnc2ncnc1-2 [Adenine],0
2,O=NO [Nitrite],0
3,C[C@H](N)C(=O)N[C@@H](CCC(N)=O)C(=O)O,1
4,N[C@@H](Cc1c[nH]c2ccccc12)C(=O)O [L-Tryptophan],1
5,Nc1nc2c(ncn2[C@@H]2O[C@H](CO)[C@@H](O)[C@H]2O)c(=O)[nH]1 [Guanosine],0

# Same assay, conditions: nutrient role (plate category): phosphate & sulphur
row,Compound,DuctApe activity index
1,Nc1ccn([C@@H]2O[C@H](COP(=O)(O)O)[C@@H](O)[C@H]2O)c(=O)n1 [Cytidine 5`-Monophosphate],1
2,O=C(O)[C@H](O)[C@@H](O)[C@H](O)[C@H](O)COP(=O)(O)O [6-Phospho-Gluconic acid],2
3,Nc1ccc(S(=O)(=O)O)cc1 [p-Aminobenzene Sulfonic acid],0
4,O=P(O)(O)OC[C@H]1OC(O)[C@@H](O)[C@@H](O)[C@@H]1O (stereo partly drawn) [D-Mannose-6-Phosphate],1
5,O=c1ccn([C@@H]2O[C@H](CO)[C@@H](OP(=O)(O)O)[C@H]2O)c(=O)[nH]1 [Uridine 3`-Monophosphate],2
6,NC(CCSCC(N)C(=O)O)C(=O)O (configuration not stated) [Cystathionine],1
7,Cc1cn([C@H]2C[C@H](O)[C@@H](COP(=O)(O)O)O2)c(=O)[nH]c1=O [Thymidine 5`-Monophosphate],2
8,N[C@H](COP(=O)(O)O)C(=O)O [O-Phospho-D-Serine],2
9,O=S(=O)(O)O [Sulfate],1
